# Source: the supplement of paper PMC8183993
# “And” between values parts separate entries of the source, which are not always exact repeats. Equal values may be shown once. Where a name gives a salt, the structure may show the parent alone. ± gives the standard deviation of the averaged measurements. Whole data set: some 3,200 compounds, median “nuclei count (viability) relative to DMSO” near 99, cut for the lowest 2% near 16. The sample as a whole holds a higher share of the lowest values than the screen did.
# Test system: U2OS
# Test: nuclei count (viability) relative to DMSO (% of DMSO); higher = more viable cells
# Conditions: 10 µM; 24 h
# Procedure: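 Primary image-based screen in U2OS cells: compounds at 10 uM for 24 h, then a 1 h o-propargyl-puromycin (OPP) pulse, click labelling, and high-throughput microscopy. Mean cytoplasmic OPP intensity and nuclei count were normalised to DMSO wells within each plate (DMSO = 100) and averaged over triplicate plates.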
row,SMILES,nuclei count
1,CC(C)c1ccc(NC(=O)Cn2cnc3c2c(=O)n(C)c(=O)n3C)cc1,103
2,COc1cc2c(NC3CCN(C(C)C)CC3)nc(N3CCC(F)(F)CC3)nc2cc1OCCCN1CCCC1,50.6
3,C[C@@H]1CN(CCCn2c3ccccc3c3ccccc32)C[C@H](C)N1 [Rimcazole dihydrochloride],80
4,CCN(CCO)CCCC(C)Nc1ccnc2cc(Cl)ccc12 (stereo not given) [Hydroxychloroquine sulfate],96.1
5,CCN(CC)CCCC(C)Nc1ccnc2cc(Cl)ccc12 (stereo not given) [Chloroquine diphosphate],103
6,CCN(CCO)CCCC(C)Nc1ccnc2cc(Cl)ccc12 (stereo not given) [Hydroxychloroquine],85.7
7,CCN(CC)CCCC(C)Nc1ccnc2cc(Cl)ccc12 (stereo not given) [Chloroquine],96.6
8,CCN(CC)CCCC(C)Nc1c2ccc(Cl)cc2nc2ccc(OC)cc12 (stereo not given) [Quinacrine dihydrochloride dihydrate],12.9
9,CC1=CC(=O)C(C(C)C)=CC1=O [Thymoquinone],103
10,COc1ccc(CCN(C)CCCOc2ccc(S(=O)(=O)c3c(C(C)C)n(C)c4ccccc34)cc2)cc1OC,47.5
11,C1CCC(C(CC2CCCCN2)C2CCCCC2)CC1 (stereo not given) [Perhexiline maleate],5.66
12,COc1cc(-c2cn(C)c(=O)c3cnccc23)c(OC)cc1CN(C)C,110
13,Cc1ccc(-n2nc(C(C)(C)C)cc2NC(=O)Nc2ccc(OCCN3CCOCC3)c3ccccc23)cc1 [BIRB 796 (Doramapimod)],94.7
14,COc1ccc(NC(=O)c2ccc(-c3ccc(-c4noc(C)n4)cc3C)cc2)cc1OCCN(C)C,100
15,COc1ccc2cc3[n+](cc2c1OC)CCc1cc2c(cc1-3)OCO2 [Berberine HCl],98.6
16,C[n+]1cc2c3c(ccc2c2ccc4cc5c(cc4c21)OCO5)OCO3 [Sanguinarine chloride],12
17,Cc1[nH]c2ccccc2c1C(Nc1ccccn1)c1ccc(Cl)cc1 (stereo not given),93.9
18,CC[N+](C)(CC)CC(=O)Nc1c(C)cccc1C [N-Methyllidocaine iodide],98.4
19,CC1=C(C(=O)OCCN(Cc2ccccc2)c2ccccc2)C(c2cccc([N+](=O)[O-])c2)C(P2(=O)OCC(C)(C)CO2)=C(C)N1 (stereo not given) [Efonidipine hydrochloride monoethanolate],99.9
20,COc1cc(NC(C)CCCN)c2ncccc2c1 (stereo not given) [Primaquine diphosphate],15.7
21,CCC(C)N(C)C(=O)c1cc2ccccc2c(-c2ccccc2Cl)n1 (stereo not given),106
22,COC(=O)c1c(-c2cc(OC)c(OC)c(OC)c2)c2ccnc(OCc3ncccn3)c2c(=O)n1Cc1ccnc(C)c1 [T 0156 hydrochloride],107
23,COc1cc2c(Nc3ccc(NC(=O)c4ccccc4)cc3)ncnc2cc1OCCCN1CCOCC1,49.8 and 53.3
24,COc1cc2nccc(Oc3ccc(NC(=O)C4(C(=O)Nc5ccc(F)cc5)CC4)cc3)c2cc1OC [Cabozantinib malate],59
25,COc1cc2c(Oc3ccc(NC(=O)C4(C(=O)Nc5ccc(F)cc5)CC4)cc3F)ccnc2cc1OCCCN1CCOCC1,12

row,SMILES,nuclei count
1,COc1cc2nccc(Oc3ccc(NC(=O)C4(C(=O)Nc5ccc(F)cc5)CC4)cc3)c2cc1OC [XL-184 free base (Cabozantinib)],51.5
2,O=C1c2c(O)cc(O)cc2OC(c2ccc(O)c(O)c2)C1O (stereo not given) [Taxifolin (Dihydroquercetin)],90.7
3,O=C(O)c1ccc(O)c2ncccc12,99.5
4,COc1ccc([C@@H]2CNC(=O)C2)cc1OC1CCCC1 [(R)-(-)-Rolipram],96.2
5,CC[N+](CC)(CC)CC(=O)Nc1c(C)cccc1C [QX 314 chloride],104
6,CC[N+](CC)(CC)CC(=O)Nc1c(C)cccc1C [QX 314 bromide],97.5
7,CC[N+](CC)(CC)CC(=O)Nc1c(C)cccc1C [QX-314 bromide],104
8,COc1ccc(CN(CCN(C)C)c2ccccn2)cc1 [Pyrilamine maleate],102
9,CN(C)CCN(Cc1ccc(Cl)cc1)c1ccccn1 [Chloropyramine hydrochloride],105
10,CCCCCCCCCCCCCCCC[N+](C)(C)CCN(Cc1ccc(OC)cc1)c1ncccn1 [Thonzonium bromide],12.1
11,COc1ccc(CN(CCN(C)C)c2ccccn2)cc1 [Mepyramine maleate],104
12,CC(=O)O[C@@H]1C[C@H]2C(C)(C)C(=O)C=C[C@]2(C)[C@H]2CC[C@@]3(C)[C@H](c4ccoc4)OC(=O)[C@H]4O[C@]43[C@@]21C [Gedunin],85.6
13,COC1CCC(C(=O)c2ccc3nc4c(cc3c2)CCCO4)CC1 (stereo not given),96.5
14,CCn1cc(-c2cccc(C(F)(F)F)c2)c2sc(C(=N)NC3CCS(=O)(=O)CC3)cc2c1=O,91.5
15,Cc1ccc(C(=O)N(CCCN)[C@@H](c2nc3cc(Cl)ccc3c(=O)n2Cc2ccccc2)C(C)C)cc1,9.23
16,Cc1ccc(C(=O)N(CCCN)[C@@H](c2oc3cc(Cl)ccc3c(=O)c2Cc2ccccc2)C(C)C)cc1,20.5
17,Fc1ccc(-c2nc3n(c2-c2ccncc2)CCS3)cc1,103
18,C[C@H]1C[C@H]2[C@@H]3CCC4=CC(=O)C=C[C@]4(C)[C@H]3C(=O)C[C@]2(C)[C@@]1(O)C(=O)CO [Betapar (Meprednisone)],107
19,"C[C@H](CC[C@@H]1OC1(C)C)[C@H]1CC[C@H]2[C@@H]3CC=C4C[C@@H](O)CC[C@]4(C)[C@H]3CC[C@]12C [24(S),25-Epoxycholesterol]",107
20,Cc1c(NC(=O)OC[C@@H]2COCCN2)cn2ncnc(Nc3ccc4c(cnn4Cc4cccc(F)c4)c3)c12,100
21,CC1(C)C(=O)NC2=C1C(=O)C(=O)c1ccccc12,40.5 and 19.2
22,COc1ccc(NS(=O)(=O)c2sc3ccc(Cl)cc3c2C)cc1N1CCNCC1,98.3
23,O=C(Nc1ccccc1)C12CC1C(=NO)c1ccccc1O2 (stereo not given),99.8
24,O=C1C(Cl)=C(NCCN2CCOCC2)C(=O)c2ncccc21,5.89
25,O=C(NCCN1CCOCC1)c1ccc(Cl)cc1 [Moclobemide],90.8

row,SMILES,nuclei count
1,Cc1cc(-c2ccccc2)nnc1NCCN1CCOCC1 [Minaprine dihydrochloride],102
2,CCN(CC)c1ccc(/C=N/NC(=O)c2ccc(O)cc2)cc1,89.4
3,C[N+](C)(C)CC[N+]1(C)Cc2c(Cl)c(Cl)c(Cl)c(Cl)c2C1 [Chlorisondamine diiodide],90.8
4,O=C(O)[C@H]1O[C@@H](Oc2cc3oc(-c4ccccc4)cc(=O)c3c(O)c2O)[C@H](O)[C@@H](O)[C@@H]1O [Baicalin],101
5,c1cc2c3c(c1)c1c(n3CCNC2)CCCC1 [WAY 629 hydrochloride],94.2
6,Cc1cc(O)c2c(c1)C(=O)c1cccc(O)c1C2=O [Chrysophanic acid (Chrysophanol)],92.5 ± 11
7,CC(C)[C@H](C(=O)Nc1ccc(C(=O)NO)cc1)c1ccccc1,29.3
8,CCN(CC)Cc1ccc2cc(COC(=O)Nc3ccc(C(=O)NO)cc3)ccc2c1 [ITF2357 (Givinostat)],14.7
9,COc1ccc(Cn2ccc3ccc(C(=O)NO)cc32)cc1,101
10,Nc1ncnc2c1ncn2[C@@H]1O[C@H](COP(=O)(O)OP(=O)(O)OP(=O)(O)O)[C@@H](O)[C@H]1O [ATP (Adenosine-Triphosphate)],106
11,CCN(CC)CCNC(=O)c1c(C)[nH]c(/C=C2\C(=O)Nc3ccc(Cl)cc32)c1C,79.9
12,CCCS(=O)(=O)c1nc(NC2CC2)cc(-c2ccc3c(ccn3C3CC(C)(C)NC(C)(C)C3)c2)n1,8.4
13,O=C(NC[C@H](O)CN1CCc2ccccc2C1)c1ccnc(NC2CCC2)c1,102
14,Cc1ccc(/C=C2\CNC/C(=C\c3ccc(C)cc3)C2=O)cc1,7.58
15,CC1(C)[C@@H](O[C@H]2O[C@H](C(=O)O)[C@@H](O)[C@H](O)[C@H]2O[C@@H]2O[C@H](C(=O)O)[C@@H](O)[C@H](O)[C@H]2O)CC[C@]2(C)[C@H]3C(=O)C=C4[C@@H]5C[C@@](C)(C(=O)O)CC[C@]5(C)CC[C@@]4(C)[C@]3(C)CC[C@@H]12 [Glycyrrhizic acid],101
16,CC1(C)[C@@H](O[C@H]2O[C@H](C(=O)O)[C@@H](O)[C@H](O)[C@H]2O[C@@H]2O[C@H](C(=O)O)[C@@H](O)[C@H](O)[C@H]2O)CC[C@]2(C)[C@H]3C(=O)C=C4[C@@H]5C[C@@](C)(C(=O)O)CC[C@]5(C)CC[C@@]4(C)[C@]3(C)CC[C@@H]12 [Ammonium Glycyrrhizinate (AMGZ)],101
17,CC(C)Cc1ccc(C(C)C(=O)NO)cc1 (stereo not given) [Ibuproxam],95.9
18,CN(C)c1ccc(C(=C2C=CC(=[N+](C)C)C=C2)c2ccc(N(C)C)cc2)cc1 [Crystal violet],13
19,CCOC(=O)Nc1cc(-c2ccc(C)c(NS(C)(=O)=O)c2)nn2c(C)nnc12 [Bromosporine],74.5
20,"CCCn1c(=O)c2[nH]c(-c3ccccc3)nc2n(CCC)c1=O [1,3-Dipropyl-8-phenylxanthine]",98.9
21,CC(C)C(=O)SCCCCCCC(=O)Nc1nc(-c2ccccc2)cs1,45.8
22,CCOC(=O)c1cnc2c(cnn2CC)c1NN=C(C)C [Etazolate hydrochloride],106
23,CN1CCN(C(=O)c2nc3ccc(Cl)cc3[nH]2)CC1,88.3
24,Cc1[nH]c(/C=C2\C(=O)Nc3ccc(S(=O)(=O)N(C)c4cccc(Cl)c4)cc32)c(C)c1C(=O)N1CCN(C)CC1,52.4
25,CN1CCCN(C(=O)c2cccc(-c3ccc(/C=C4/C(=O)Nc5ccc(Cl)cc54)o3)c2)CC1,6.22
